Molecules are shown by their SMILES. About 840 (25%) of roughly 3,400 compounds were called active. Inconclusive results (about 11%) are left out. The list is a sample of the results. Potency and affinity values are given separately. A number with no mark means an inactive call.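 The calls were made as follows: active = fitted half-maximal concentration of signal decrease at or below twice the sample's top tested concentration; inconclusive = flat curve between -70 and -30 percent, or poor fit; inactive = flat within 30 percent, signal rise, or potency above limit.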

The test in a line: T. gondii growth inhibition with IFN-gamma, dose response, cell-based, ME49Luc, HeLa, luciferase, 72 h (AID 1259418). Conditions: T. gondii ME49Luc in IFN-y HeLa, hits give low values, -100% = high-dose IFN-γ control wells; at 19.5 µM unless noted.
As to `c1cc(-c2nccn2CCn2ccnc2)ccn1`, the max activity is 11.4%.
In the case of `COc1cccc(CNc2nc(-c3ccc(Cl)cc3)nc3ccccc23)c1`, the max activity was -22% [at 1.35 µM].
In the case of `O=S(=O)(c1cccc(F)c1)N1CC[C@@H]2[C@H]1c1cc(Br)ccc1N[C@@H]2CO` it was 35.2% [at 10 µM]; in that of `OC[C@@H]1Nc2ccc(-c3cccc(F)c3)cc2[C@H]2[C@@H]1CCN2Cc1ccc(F)cc1`, 42.2% [at 10 µM]; in that of `Cc1ccc(-c2csc(-c3cccn3CC(=O)N3CCC4(CC3)OCCO4)n2)cc1`, 11.8% [at 5 µM].
For `Cc1oc(-c2ccccc2)nc1Cn1nnc(-c2nc(-c3ccc(F)c(Cl)c3)no2)c1C` the value was -12.6% [at 1.35 µM].
For `O=C(COc1ccccc1)N1CCC2(CC1)Nc1cc(F)ccc1-n1cccc12`, the max activity is 10.6% [at 5 µM].
In the case of `CCOc1ccc(-c2nc(CN3CCN(C(=O)Nc4ccccc4C(=O)OC)CC3)c(C)o2)cc1` it was 6.24% [at 0.16 µM]; in that of `COc1cc(CCC(=O)N2CCC3(CC2)Nc2ccc(C)c(C)c2-n2cccc23)cc(OC)c1OC`, -12.8% [at 2.6 µM]; in that of `O=C(c1ccccc1F)N1CCC2(CC1)Nc1ccc(Cl)cc1-n1cccc12`, -6.53% [at 0.35 µM].
For `O=C(c1ccc(F)cc1)N1CCC2(CC1)Nc1ccc(Cl)cc1-n1cccc12` the value was 13.8% [at 0.68 µM].
For `COc1ccc(-c2nc(NCCc3ccc(SC)cc3)c3ccccc3n2)cc1` the value was -32.9%; for `CCOC(=O)CSC1=Nc2ccccc2C2=NC(CC(=O)NCc3ccc(F)cc3)C(=O)N12` (centres undefined), 17.3%.
Regarding `CC(C)C#Cc1ccc([C@H]2[C@@H](CO)N3C(=O)CN(S(=O)(=O)c4ccccc4)C[C@H]23)cc1`, the max activity is -8.27% [at 10 µM].
In the case of `CS(=O)(=O)N1CC(=O)N2[C@H](CO)[C@@H](c3ccc(Br)cc3)[C@H]2C1` it was 27.1%; in that of `CC(C)C#Cc1ccc([C@H]2[C@@H](CO)N3C(=O)CN(S(=O)(=O)c4ccccc4)C[C@@H]23)cc1`, 19.2% [at 10 µM].
For `CS(=O)(=O)N1CC(=O)N2[C@H](CO)[C@@H](c3ccc(C#CCC4CCCC4)cc3)[C@H]2C1` the value was 29.5% [at 11 µM]; for `CS(=O)(=O)N1CC(=O)N2[C@@H](CO)[C@H](c3ccc(C#Cc4ccc(F)cc4)cc3)[C@@H]2C1`, 11.8% [at 10 µM]; for `CS(=O)(=O)N1CC(=O)N2[C@H](CO)[C@H](c3ccc(C#CCC4CCCC4)cc3)[C@@H]2C1`, 13.6% [at 10 µM].
In the case of `Cc1ccc(C)c(CSc2ccc(-c3sc(-c4ccc(F)cc4)nc3C)nn2)c1` it was -9.1% [at 5 µM].
With `COc1ccc(-c2nc(NCc3ccccc3OC)c3ccccc3n2)cc1`, the max activity is -10.7% [at 0.68 µM].
For `O=C(Nc1ccc(-c2nc(-c3cccc(Br)c3)co2)cc1)Nc1cccc(F)c1` the value was -13.2% [at 2.6 µM]; for `COc1ccc(-n2c(C)cc(CNS(=O)(=O)c3ccc4c(c3)CCC(=O)N4)c2C)cc1`, 35.1%; for `Cc1ccccc1S(=O)(=O)N1CSC[C@@H]1C(=O)NCCc1csc(-c2ccccc2)n1`, -13% [at 0.16 µM].
For `CCS(=O)(=O)N1CSC[C@@H]1C(=O)NCCc1csc(-c2ccccc2)n1` the value was 7.03% [at 5 µM]; for `O=C(NCCc1csc(-c2ccccc2)n1)[C@H]1CSCN1S(=O)(=O)Cc1ccccc1`, 17.7% [at 2.6 µM]; for `O=C(NCCc1csc(-c2ccccc2)n1)[C@H]1CSCN1S(=O)(=O)c1ccccc1`, 14.6%.
Turning to `O=C(NCCc1csc(-c2ccccc2)n1)[C@H]1CSCN1S(=O)(=O)c1ccc(F)cc1`, the max activity was 15.5% [at 10 µM].
For `CCc1ccc(S(=O)(=O)N2CSC[C@@H]2C(=O)NCCc2csc(-c3ccccc3)n2)cc1` the value was -11.2% [at 0.68 µM].
For `COc1ccc(-c2nc(N3CCN(c4ccc(C)cc4C)CC3)c3ccccc3n2)cc1` the value was -12.6% [at 0.16 µM]; for `COc1ccc(CC(=O)Nc2ccc(-c3nc(-c4cc(C)ccc4C)co3)cc2)cc1`, 17.8% [at 0.16 µM]; for `COc1ccc(NC(=O)N2CC[C@@H]3[C@H]2c2cc(C4=CCCCC4)ccc2N(C)[C@H]3CO)cc1`, 18.9% [at 0.3 µM].
As to `CN1c2ccc(C3=CCCCC3)cc2[C@@H]2[C@@H](CCN2C(=O)C2CCOCC2)[C@H]1CO`, the max activity was 43.9%.
For `Cc1ccc(-c2coc(-c3ccc(NC(=O)C(C)C)cc3)n2)cc1` the value was 38.3%; for `COc1ccc(C)cc1NC(=O)Nc1ccc(-c2nc(-c3cc(C)ccc3C)co2)cc1`, 9.85% [at 0.35 µM].
Take `Cc1cc(C)c2c(=O)n(Cc3nc(-c4cccc(Cl)c4)oc3C)c(=O)n(-c3ccccc3)c2n1`: the max activity is -9.3% [at 0.16 µM].
For `COc1ccccc1CNC(=O)CC1N=C2c3ccccc3N=C(SCc3ccccc3F)N2C1=O` (centres undefined) the value was 21.2% [at 1.35 µM]; for `O=C(Cc1cccc(F)c1)Nc1ccc2c(c1)CCC(=O)N2`, -7.77%.
On to `O=C(C[C@@H]1CC[C@@H]2[C@H](COC[C@@H](O)CN2C(=O)Nc2cc(Cl)cc(Cl)c2)O1)N1CCOCC1`, for which the max activity was 20.4%.
On to `COCCO[C@H]1CCN(Cc2c(C)noc2C)[C@H]1Cc1ccccc1`, for which the max activity was 11.4%.
For `Cc1ccc(-c2coc(-c3ccc(NC(=O)Cc4cccs4)cc3)n2)c(C)c1`, the max activity was 116%.
In the case of `COc1cc(OC)cc(C(=O)Nc2ccc(-c3nc(-c4ccccc4)co3)cc2)c1` it was -34% [at 1.35 µM]; in that of `O=C(c1ccc2c(c1)OCO2)N1CC[C@@H]2[C@H]1c1cc(C#Cc3ccccc3)ccc1N[C@@H]2CO`, 33.7% [at 10 µM]; in that of `COc1ccccc1-c1ccc2c(c1)[C@H]1[C@H](CCN1S(=O)(=O)c1ccc(C)cc1)[C@@H](CO)N2`, 38.9%.
In the case of `Cc1ccc(S(=O)(=O)N2CC[C@@H]3[C@@H](CO)Nc4ccc(-c5cccc(C(=O)N(C)C)c5)cc4[C@@H]32)cc1` it was 30.1% [at 10 µM].
For `COc1ccccc1-c1ccc2c(c1)[C@@H]1[C@@H](CCN1S(=O)(=O)c1ccc(C)cc1)[C@H](CO)N2` the value was 39.6% [at 5 µM].
In the case of `N#Cc1cccc(-c2ccc3c(c2)[C@H]2[C@H](CCN2C(=O)c2ccccc2F)[C@@H](CO)N3)c1`, the max activity is 16.6% [at 10 µM].
In the case of `O=S(=O)(c1cccc(F)c1)N1CC[C@@H]2[C@H]1c1cc(C#Cc3ccccc3F)ccc1N[C@@H]2CO` it was 6.78% [at 0.3 µM]; in that of `Cc1ccc(S(=O)(=O)N2CC[C@@H]3[C@H](CO)Nc4ccc(-c5cccc(C(=O)N(C)C)c5)cc4[C@@H]32)cc1`, 26.4% [at 5 µM].

Source of the values: PubChem BioAssay AID1259418 (Broad Institute, 2018).
